Source: the supplement of paper PMC12024424
Counter-ions that a name gives are not always drawn.

tested on: Staphylococcus aureus Sa2 (MRSA, cystic fibrosis isolate); test: growth reduction vs untreated control (viable cell count); higher = stronger antibacterial activity; extreme values may be limits of the assay; conditions: 0.1 mM; 24 h
Procedure: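 Single-dose screen of the MedChem Express Drug Repurposing Library (0.1 mM, 1% DMSO) against planktonic MRSA S. aureus Sa2 (CF isolate) in TSB in 96-well plates, 37 °C aerobic, 24 h. Assays were run in triplicate and repeated twice.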

SMILES	growth reduction [%]
CC(OC(=O)NCC1(CC(=O)O)CCCCC1)OC(=O)C(C)C (stereo not given) [Gabapentin enacarbil]	93
O=C(Nc1ccccc1)c1ccccc1O [Salicylanilide]	93
Nc1ccn([C@@H]2O[C@H](CO)[C@@H](O)C2(F)F)c(=O)n1 [Gemcitabine (hydrochloride)]	100
Oc1c(Cl)cc(Cl)cc1Sc1cc(Cl)cc(Cl)c1O [Bithionol]	100
COc1cc([C@@H]2c3cc4c(cc3[C@@H](O[C@@H]3O[C@@H]5CO[C@@H](c6cccs6)O[C@H]5[C@H](O)[C@H]3O)[C@H]3COC(=O)[C@H]23)OCO4)cc(OC)c1O [Teniposide]	100
CC1(C)CC[C@]2(NC(=O)C(C)(F)F)CC[C@]3(C)[C@H](C(=O)C=C4[C@@]5(C)C=C(C#N)C(=O)C(C)(C)[C@@H]5CC[C@]43C)[C@@H]2C1 [Omaveloxolone]	100
Fc1ccc(C(c2ccc(F)cc2)N2CCN(C/C=C/c3ccccc3)CC2)cc1 [Flunarizine (dihydrochloride)]	98
C[C@H](Nc1cc(-c2cnn(C)c2)cc(Nc2cnccn2)n1)c1ccc(F)cc1 [Ilginatinib]	94
CC(C)(C)OC(=O)N[C@H]1CCCCC/C=C\[C@@H]2C[C@@]2(C(=O)NS(=O)(=O)C2CC2)NC(=O)[C@@H]2C[C@@H](OC(=O)N3Cc4cccc(F)c4C3)CN2C1=O [Danoprevir]	100
CCCCc1oc2ccccc2c1C(=O)c1cc(I)c(OCCN(CC)CC)c(I)c1 [Amiodarone (hydrochloride)]	98
CSc1ccc(C(=O)/C=C/c2cc(C)c(OC(C)(C)C(=O)O)c(C)c2)cc1 [Elafibranor]	95
COc1cc(F)c(F)c(Nc2ccc(I)cc2F)c1NS(=O)(=O)C1(C[C@H](O)CO)CC1 [Refametinib]	100
Cc1ccc(C(=O)N(CCCN)[C@@H](c2oc3cc(Cl)ccc3c(=O)c2Cc2ccccc2)C(C)C)cc1	100
CCOc1cc2ncc(C#N)c(Nc3ccc(F)c(Cl)c3)c2cc1NC(=O)/C=C/CN(C)C [Pelitinib]	97
O=C(Nc1ccc(F)cc1)c1cnc(SCc2cc(OC(F)(F)F)ccc2B(O)O)nc1	100
COCCNCCc1cccc(Nc2ncc3c(n2)-c2ccccc2[C@H](c2ccccc2F)C3)c1 [Derazantinib]	100
O=C(O)Cc1ccccc1Nc1c(Cl)cccc1Cl [Diclofenac]	100
Cc1c2c(nn1C)CSCc1cc(n(C)n1)CSc1cc(c3ccccc3c1)OCCCc1c(C(=O)O)n(C)c3c-2c(Cl)ccc13	100
C=C[C@@H]1C[C@]1(NC(=O)[C@@H]1C[C@@H]2CN1C(=O)[C@H](C(C)(C)C)NC(=O)O[C@@H]1C[C@H]1CCCCCc1nc3ccc(OC)cc3nc1O2)C(=O)NS(=O)(=O)C1CC1 [Grazoprevir potassium salt]	100
COc1ccc2c(c1OCc1ccccc1)C[C@@H](C(=O)O)N(C(=O)C(c1ccccc1)c1ccccc1)C2 [Olodanrigan]	100

SMILES	growth reduction [%]
COc1cccc(Nc2ncnn3ccc(CN4CC[C@@H](N)[C@H](O)C4)c23)c1	94
CCCCCCCCCCCCCCCC[N+](C)(C)CCN(Cc1ccc(OC)cc1)c1ncccn1 [Thonzonium (bromide)]	100
CC1=C(C)C(=O)C(CCCCCCCCCC[P+](c2ccccc2)(c2ccccc2)c2ccccc2)=CC1=O [Visomitin]	100
Clc1ccc(COC(Cn2ccnc2)c2ccc(Cl)cc2Cl)cc1 (stereo not given) [Econazole (nitrate)]	100
CCN1CCN(Cc2ccc(-c3cc4c(N[C@H](C)c5ccccc5)ncnc4[nH]3)cc2)CC1	100
CS(=O)(=O)c1cc(F)cc2c3c(n(Cc4ccc(Cl)cc4)c12)[C@@H](CC(=O)O)CC3 [Laropiprant]	99
Oc1ccc2c(c1)CC[C@H](c1ccccc1)[C@@H]2c1ccc(OCCN2CCCC2)cc1 [Lasofoxifene (Tartrate)]	100
COc1cc(C)c2c(Oc3cccc(C(F)(F)F)c3)c(OC)cc(NC(C)CCCN)c2n1 (stereo not given) [Tafenoquine (Succinate)]	100
C1CCC(C(CC2CCCCN2)C2CCCCC2)CC1 (stereo not given) [Perhexiline maleate]	100
O=C(O)CNC(=O)c1nc(Cl)c2ccccc2c1O	100
CC(C)(C)CC(C)(C)c1ccc(OCCOCC[N+](C)(C)Cc2ccccc2)cc1 [Benzethonium chloride]	100
CCCCN(CCCC)C(=O)CN1C[C@H](c2ccc3c(c2)OCO3)[C@@H](C(=O)O)[C@@H]1c1ccc(OC)cc1 [Atrasentan (hydrochloride)]	98
C[C@@H](NCCCc1cccc(C(F)(F)F)c1)c1cccc2ccccc12 [Cinacalcet (hydrochloride)]	100
Cc1ccc(NC(=O)C2(c3ccc4c(c3)OC(F)(F)O4)CC2)nc1-c1cccc(C(=O)O)c1 [Lumacaftor]	96
C[C@@H](O[C@H]1OCCN(Cc2n[nH]c(=O)[nH]2)[C@H]1c1ccc(F)cc1)c1cc(C(F)(F)F)cc(C(F)(F)F)c1 [Aprepitant]	100
O=c1[nH]c(=O)n([C@H]2C[C@H](O)[C@@H](CO)O2)cc1F [Floxuridine]	100
COc1cccc2c1c(O)c(C(=O)N(C)c1ccc(C(F)(F)F)cc1)c(=O)n2C [Tasquinimod]	98
CN1C(C(=O)Nc2ccccn2)=C(O)c2sc(Cl)cc2S1(=O)=O [Lornoxicam]	98
CC(C)(C)C(=O)Oc1ccc(S(=O)(=O)Nc2ccccc2C(=O)NCC(=O)O)cc1 [Sivelestat (sodium)]	93
O=C(NC(=Nc1cc(C(F)(F)F)[nH]n1)Nc1cc(F)cc(Cl)c1)c1cccc(Cl)c1 [Parimifasor]	100
